The whole screen tested about 330,000 compounds, of which about 10,000 (3%) were called active. This excerpt belongs to a sample that is enriched for actives. A number with no mark means an inactive call.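 The calls were made as follows: active = inhibition of at least 50% at 8 µM in the primary screen; inactive = the rest.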

The target of the test is Protein Mdm4 (Homo sapiens) + E3 ubiquitin-protein ligase Mdm2 (Homo sapiens) (UniProt O15151+Q00987). Nature of the test: inhibitors of human Mdm2-MdmX association, primary screen, cell-based, luminescence, split luciferase, SaOS-2, uHTS (AID 485346). To be noted: SaOS-2 split-luciferase Mdm2/MdmX complementation, at 8 µM, hits give high values.
Sequence of Protein Mdm4 (Homo sapiens) + E3 ubiquitin-protein ligase Mdm2 (Homo sapiens) (O15151 whole entry, looked up): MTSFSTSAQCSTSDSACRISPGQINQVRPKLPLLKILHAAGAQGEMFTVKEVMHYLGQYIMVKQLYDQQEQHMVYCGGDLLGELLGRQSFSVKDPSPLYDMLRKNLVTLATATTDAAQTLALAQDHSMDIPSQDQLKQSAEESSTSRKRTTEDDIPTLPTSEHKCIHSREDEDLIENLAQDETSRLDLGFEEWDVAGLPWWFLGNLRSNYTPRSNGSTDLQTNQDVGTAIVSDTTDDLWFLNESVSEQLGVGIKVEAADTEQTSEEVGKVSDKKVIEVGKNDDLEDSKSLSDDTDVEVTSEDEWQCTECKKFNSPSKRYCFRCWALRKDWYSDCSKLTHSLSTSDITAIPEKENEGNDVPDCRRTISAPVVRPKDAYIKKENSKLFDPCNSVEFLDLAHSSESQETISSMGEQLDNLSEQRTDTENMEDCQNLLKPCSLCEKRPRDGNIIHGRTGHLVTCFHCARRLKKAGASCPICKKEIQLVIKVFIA
Sequence of Protein Mdm4 (Homo sapiens) + E3 ubiquitin-protein ligase Mdm2 (Homo sapiens) (Q00987 whole entry, looked up): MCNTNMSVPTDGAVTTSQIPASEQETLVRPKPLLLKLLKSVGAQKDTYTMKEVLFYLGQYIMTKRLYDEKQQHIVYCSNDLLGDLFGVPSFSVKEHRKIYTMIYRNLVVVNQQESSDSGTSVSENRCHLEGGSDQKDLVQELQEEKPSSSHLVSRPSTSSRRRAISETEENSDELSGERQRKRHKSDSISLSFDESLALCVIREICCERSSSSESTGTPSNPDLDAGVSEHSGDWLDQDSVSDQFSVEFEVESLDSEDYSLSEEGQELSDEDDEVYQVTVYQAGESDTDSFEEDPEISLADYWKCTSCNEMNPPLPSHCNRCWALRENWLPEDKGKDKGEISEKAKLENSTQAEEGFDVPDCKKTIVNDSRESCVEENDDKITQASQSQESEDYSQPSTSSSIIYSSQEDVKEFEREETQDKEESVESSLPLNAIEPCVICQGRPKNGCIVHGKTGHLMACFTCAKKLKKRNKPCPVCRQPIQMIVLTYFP
Usually inhibition stands for the drop in the measured response relative to a control, in per cent. Turning to `CC(C)Oc1c(Br)cc(Br)cc1/C=N/NC(N)=S`, the inhibition is 57.4% (active).

Take `Cc1ccc(NC(=O)C2CC2)cc1S(=O)(=O)N1CCOCC1`: the inhibition was -2.88%.

`O=c1c2ccccc2nc2n1C(CSCc1cccc(C(F)(F)F)c1)CS2` (stereo not drawn): the inhibition is 0.237%.

For the compound `c1ccc2c(c1)CSc1sccc1C2=C1CCNCC1`, the inhibition is 78.5% (active).

For `COc1ccc(S(=O)(=O)N(CC(=O)NCc2ccco2)c2ccc(F)cc2)cc1`, the inhibition is 10.5%.

Consider `COc1ccc(N2CCN(CCNC(=O)Nc3cc(Cl)ccc3Cl)CC2)cc1`, for which the inhibition is 14.4%.

Take `Cc1ccc(S(=O)(=O)c2c(COC(=O)c3cccc(Cl)c3)c(-c3ccccc3)nn2C)cc1`: the inhibition is 7.27%.

Take `C=CCSc1ccc(S(=O)(=O)N2CCN(C)CC2)cn1`: the inhibition was 13.1%.

In the case of `CSc1ccc(-c2c(C#N)c(N)nc3c2c(C)nn3-c2ccccc2)cc1`, the inhibition is 40.5%.

In the case of `COCCNC(=O)c1ccc(S(=O)(=O)c2ccc(Cl)cc2)c(NC(C)=O)c1`, the inhibition is 14.7%.

For the compound `COc1ccc(C2c3[nH]c4ccccc4c3C[C@H]3C(=O)N(CC(C)C)CC(=O)N23)c(OC)c1` (stereo partly drawn), the inhibition is 13.6%.

Turning to `CC1(C)NC(=O)N(CCCCSc2ccc(Cl)cc2)C1=O`, the inhibition is 5.07%.

Consider `O=C(NCCCN1CCOCC1)c1ccc2c(c1)N(Cc1cccc(F)c1)C(=O)c1ccccc1S2`, for which the inhibition is 13.8%.

`O=C(C[C@H]1C[C@H](C(=O)N2CCOCC2)[C@@]2(CCC3CCCC3)c3[nH]c4ccc(Cl)cc4c3CCN2C1=O)NCc1ccco1`: the inhibition was 49.9%.

As for `COc1ccc(S(=O)(=O)N2CCCC2CNC(=O)C(=O)NC2CC2)cc1` (stereo not drawn), the inhibition was 5.26%.

For `Cc1ccc(S(=O)(=O)N(C)c2ccc(OCC(=O)OCc3ccc(C#N)cc3)cc2)cc1`, the inhibition was 1.14%.

Consider `COc1ccccc1CNC(=O)COC(=O)c1cccs1`, for which the inhibition is -8.99%.

As to `O=C(CNS(=O)(=O)c1cccc(C(F)(F)F)c1)Nc1ccccc1F`, the inhibition is -4.5%.

As to `NC(N)=N/N=C/c1ccc(OCc2ccc(Cl)cc2Cl)cc1`, the inhibition was 97.6% (active).

For `O=C(NCCc1ccccc1)Oc1ccc(Cl)cc1`, the inhibition is 11.2%.

For the compound `COc1ccc(C)cc1-n1nnnc1SCc1nc2ccccc2c(=O)[nH]1`, the inhibition is 18.2%.

Take `CCC(C)NC(=O)c1nn(C)c(=O)c2ccccc12` (stereo not drawn): the inhibition is 0.304%.

In the case of `CCn1c(CNC(=O)c2cc(OC)c(OC)c(OC)c2)cc2cc(C)ccc21`, the inhibition was 18.3%.

`CC1=CC(=C(C#N)c2nc3ccccc3s2)C=C(C)N1c1ccc(F)cc1F`: the inhibition is 12.5%.

Consider `Cc1nc(NC(=O)c2cccc(Cl)c2)sc1-c1csc(Nc2cccc(Cl)c2)n1`, for which the inhibition is -2.75%.

As for `COCCCC1CCN(C(=O)C2CCC(=O)N(C3CCCCCC3)C2)CC1` (stereo not drawn), the inhibition was 27.9%.

For the compound `Cc1cccc(C(=O)OC(C)C(=O)NC2CCCc3ccccc32)c1O` (stereo not drawn), the inhibition was 28.3%.

Regarding `CC(C)(C)OC(=O)NNc1c2ccccc2nc2ccccc12`, the inhibition is 95.7% (active).

In the case of `O=C(Nc1cnn(Cc2ccc(Cl)cc2)c1)C1CCCC1`, the inhibition was 20.2%.

With `O=C(Cc1csc(Nc2nc(=S)[nH]c3ccccc23)n1)NCCCN1CCN(c2cccc(Cl)c2)CC1`, the inhibition is 77.1% (active).

With `COc1ccc([C@@H]2[C@@H]3C(=O)N(C(C)(C)C)C(=O)[C@@H]3[C@]3(Cc4ccccc4)C(=O)N(c4cccc(Br)c4)C(=O)N23)cc1`, the inhibition is 37.8%.

Consider `COCCNC(=O)C(OC(=O)c1cccs1)c1ccc(F)cc1` (stereo not drawn), for which the inhibition was 4.05%.

On to `CCSc1nsc(NC(=O)Nc2cccc(C(C)=O)c2)n1`, for which the inhibition is 62.3% (active).

Regarding `CCCN(CCC)C(=S)Nc1cc(C(=O)OC)ccc1C(=O)OC`, the inhibition was 9.38%.

With `COc1ccc(-c2c(C)cc3oc(=O)cc(-c4ccccc4)c3c2C)cc1C=O`, the inhibition is 27.5%.

With `CC(C)(C)CC(C)(C)NCC(O)COCCOc1ccc(Br)cc1` (stereo not drawn), the inhibition was 65.4% (active).

As for `Cn1c(=O)n(C)c2cc(/C=N/NC(=O)c3cccc(Br)c3)ccc21`, the inhibition was 19.4%.

In the case of `O=C(CCNC(=O)c1ccccc1Cl)NCc1ccco1`, the inhibition is 2.16%.

As for `COc1ccc(C2=NN(C(=O)c3ccccc3C(=O)O)C(c3ccccc3O)C2)cc1` (stereo not drawn), the inhibition was -30.7%.

Turning to `COc1ccc(S(=O)(=O)N2CCOCC2)c(C)c1C`, the inhibition is 4.93%.

As to `CCOC(=O)CCCNC(=O)COC(=O)c1cc(Br)c(Br)s1`, the inhibition is 12%.

As to `COc1ccc(S(=O)(=O)N2CCCCCC2)cc1NC(=O)Cc1ccc(OC)c(OC)c1`, the inhibition was 7.01%.

On to `O=C(CCNS(=O)(=O)c1ccc(Br)cc1)NCC1CCCO1` (stereo not drawn), for which the inhibition is -4.62%.

Take `CCc1ccc(-n2c(SCc3cc(=O)n4cc(Br)ccc4n3)nc3[nH]ncc3c2=O)cc1`: the inhibition was 41.3%.

With `COc1cc(/C=N/NC(=O)Nc2ccccc2)ccc1OCCOc1ccccc1C`, the inhibition was 63.8% (active).

Take `O=C(Nc1ccc(C(=O)N2CCOCC2)cc1)Nc1cccc(C(F)(F)F)c1`: the inhibition was 54.6% (active).

In the case of `Nc1ccc(C(=O)N2CCN(S(=O)(=O)c3ccc(Cl)cc3)CC2)cc1[N+](=O)[O-]`, the inhibition was 18.3%.

Take `CCOc1ccc(S(=O)(=O)Nc2cccc(C(=O)NCC3(N4CCCCC4)CCCCC3)c2)cc1`: the inhibition is 66.6% (active).

For the compound `CCCn1c(N)c(C(=O)CSc2nnc3n2CCCCC3)c(=O)[nH]c1=O`, the inhibition was 2.64%.

For `CCN1/C(=C\c2ccc3ccccc3[n+]2CC)Sc2cc(C)ccc21`, the inhibition is 77.1% (active).

For `CCO[C@H]1OC(C(=O)O)=C[C@@H](C2CCCCC2)[C@@H]1CCCO`, the inhibition is -5.58%.

Take `CC1=C(C/C=C(\C)CCCC(C)CCCC(C)CCCC(C)C)C(=O)c2ccccc2C1=O` (stereo not drawn): the inhibition is -7.28%.

`CSc1ccc(NC(=O)N2CC(C)OC(C)C2)cc1` (stereo not drawn): the inhibition was 15%.

These data come from PubChem BioAssay AID485346 (Sanford-Burnham Center for Chemical Genomics, 2010).
